Screening results as filed in PubChem.
This is a sample that favours compounds with a hit; in the whole collection about 21% have one here.
DRD3 agonist: activates the human D3 dopamine receptor. P35462. D3R DiscoveRx beta-arrestin cells, luminescence, 90 min. max activation, %. 0.58% of 410,000 active; in the data active means max activation above about 30%
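Cells at 1500/well, incubated overnight, then treated with pinned compounds (dopamine as control) for 90 min at 37 degrees C. DiscoveRx reagent added for 30 - 60 minutes at room temperature; luminescence read.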
ClpP mod: qHTS Assay for Activators of ClpP; Potency, µM (series often up to 57.5 µM); purified B. subtilis ClpP, FRET peptide cleavage, 20 min; 1.9% of 340,000 active; active means well fitted falling curve with a large enough effect; inconclusive means small, poorly fitted or top-dose-only effect; inactive means no such curve, though single readings can be large or run the other way; further: the source files actives as falling curves though it sought activators and does not explain the sign; nearly all actives have a fitted effect of over 65% in size
Target sequence (P80244 whole entry, looked up): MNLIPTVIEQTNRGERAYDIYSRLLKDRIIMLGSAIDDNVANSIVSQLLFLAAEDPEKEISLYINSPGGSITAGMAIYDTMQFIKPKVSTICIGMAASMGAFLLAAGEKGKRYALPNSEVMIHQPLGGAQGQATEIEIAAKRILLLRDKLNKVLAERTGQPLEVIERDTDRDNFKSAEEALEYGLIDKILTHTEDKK
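Buffer: 100 mM Tris/HCl pH8, 100 mM KCl, 0.05% low protease BSA, 2.5% glycerol, 0.01% Tween-20. ClpP 10 microg/mL final; 20 min RT; delta FRET normalized to ADEP and DMSO controls.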
DT40 TDP1 no CPT: qHTS for Inhibitors of human tyrosyl-DNA phosphodiesterase 1 (TDP1): qHTS in cells in absence of CPT; DT40 Tdp1-/- hTDP1 cells, no CPT, ATP luminescence, 48 h; Potency, µM (highest dose often 46.2 µM), hits mostly inhibitors; 15% of 420,000 active; AID 686978, 2013; further: nearly all actives have a fitted effect of over 55% in size
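No-CPT arm: Tdp1-/-;hTDP1 DT40 cells (400/well) plus compounds, incubated ≥48 hr at 37 °C. Readout CellTiter-Glo luminescence.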
TDP1 cell CPT: DT40-hTDP1 cell growth loss with CPT. Potency, µM (highest dose often 46.2 µM), hits mostly inhibitors. AID 686979. chicken DT40 Tdp1-/-;hTDP1 cells + 20 nM CPT, ATP luminescence, 48 h. 12% of 420,000 active; further: nearly all actives have a fitted effect of over 55% in size
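Chicken DT40 Tdp1-/- cells stably complemented with human TDP1 were seeded at 400 cells/well in medium containing 20 nM camptothecin, exposed to pin-transferred compounds, and grown at 37 °C for at least 48 hr. Viability was read as ATP luminescence.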
IL-1B inflam inh: inflammasome signaling inhibition, IL-1 beta readout; THP-1 LPS/ATP IL-1B secretion, AlphaLISA, 16 h; stronger effect = lower value; activity change, % at 57.5 µM; 4.7% of 360,000 active; AID 743279; in the data active means activity change below about -50%; inconclusive means mostly about -30% to -49%
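Secreted IL-1B measured by AlphaLISA bead assay after 16 h compound exposure of THP-1 cells; compounds (final up to 57.5 uM) added 1 h before LPS (250 ng/mL) and ATP (1.25 mM) stimulation; lower signal means less secretion.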
D3 antag: blocks the human D3 dopamine receptor; 2.5% of 360,000 active; max response, negative = inhibition, %; D3R cells, DiscoveRx beta-arrestin luminescence, antagonist mode; stronger effect = lower value; in the data active means max response below about -50%; inconclusive means no clear call, values can overlap the other calls
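Cells expressing the human receptor were seeded at 1500 cells/well, incubated overnight at 37 degrees C in 5% CO2, then exposed to library compounds with dopamine controls for 90 minutes at 37 degrees C before luminescent detection.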
Hits are given with their value; n = inactive; u = inconclusive; x = not tested or not shown. Unless noted, the call rests on the fitted dose curve; in most records, active means well fitted inhibition curve with a large enough effect; inconclusive means small, poorly fitted or top-dose-only effect; inactive means flat fitted curve, though single readings scatter.

SMILES	DRD3 agonist	ClpP mod	DT40 TDP1 no CPT	TDP1 cell CPT	IL-1B inflam inh	D3 antag
CCN(C(=O)CN1C(=O)COc2ccc(S(=O)(=O)N3CCOCC3)cc21)c1ccc(OC)cc1	n	n	u	n	n	n
COc1cc(-c2nnc(NC(=O)CCS(=O)(=O)c3ccc(F)cc3)o2)cc(OC)c1OC	n	n	18.4µM	u	n	u
Cc1ccc(NC(=O)N2CC3CCCN3c3ccccc32)cc1C (configuration not stated)	n	n	23.1µM	18.4µM	x	x
Cn1cc(S(C)=O)c(=O)c2ccc(F)cc21 (configuration not stated)	n	x	n	n	x	x
Cc1ccc(C)c(NC(=O)CCC(=O)N/N=C/c2cc([N+](=O)[O-])ccc2O)c1	n	x	u	u	n	u
CC(Sc1nc(N)cc(=O)[nH]1)C(=O)Nc1sc2c(c1C#N)CCCC2 (configuration not stated)	n	x	2.3µM	2.3µM	n	n
CCOC(=O)c1sc2nc(NC(=O)COc3ccccc3)sc2c1C	n	n	18µM	u	n	n
CC(C)CNC(=O)COC(=O)c1ccc(F)cc1Cl	n	x	n	n	n	n
O=C(CCNS(=O)(=O)c1ccc2c(c1)CCN2C(=O)C1CC1)Nc1ccc(OC(F)(F)F)cc1	n	n	u	u	x	x
CCO[C@@H]1OC(C(N)=O)=C[C@H](c2ccc(C(F)(F)F)cc2)[C@H]1CCCO	n	n	n	n	n	n
COc1ccc(Cl)cc1NC(=O)Cn1c(=O)oc2cc(S(=O)(=O)N3CCCCCC3)ccc21	n	n	16µM	u	x	x
O=C1CC(c2ccccc2Cl)=NN(c2ncnc3ccccc23)C1=O	n	n	n	n	n	n
Cc1ccc(C(=O)Nn2cnnc2)cc1	n	n	n	n	n	n
Cc1cc(C)cc(NC(=O)c2cc(C)nc3c2c(C)nn3-c2ccccc2)c1	n	u	x	x	x	x
N=C(N=C(N)N)N1CCc2ccccc21	n	x	13µM	u	n	n
C/C(=N\NC(N)=S)C1C2C3CC4C5CC(C42)C1C53 (configuration not stated)	n	x	10µM	u	n	u
C=C1[C@@H](O)[C@H](CC(C)C)N(Cc2ccccc2Br)S1(=O)=O	n	n	18µM	5µM	u	n
CC1(C)CCCC(C)(C)N1CC(O)COCCOc1ccc(Br)cc1 (configuration not stated)	n	n	16.4µM	u	n	n
Cc1c(Cl)cccc1NC(=O)CSc1nc(=O)n(Cc2ccco2)c2c1CCC2	n	n	u	20.6µM	x	x
COc1ccc(-c2csc(Nc3ccc(C)cn3)n2)cc1	n	x	n	n	-67	n
O=C(Nc1ccc(Br)cc1Cl)c1ccc2c(=O)n3c(nc2c1)CCC3	n	n	18µM	21µM	n	n
Cc1nc2c(C(=O)N3CCCCC3)cnn2c(C)c1Cc1ccccc1F	n	n	16µM	u	n	n
OC(COC1CCCCC1)CN1CCCCC1 (configuration not stated)	n	n	n	n	n	-72
O=C(CN1CCOCC1)NNC(=O)c1ccc(Cl)cc1	n	n	n	n	n	n
Cc1ccnn1CCC(=O)N1CCCC(Nc2ccc(F)c(F)c2)C1 (configuration not stated)	n	n	u	n	n	n
SMILES	DRD3 agonist	ClpP mod	DT40 TDP1 no CPT	TDP1 cell CPT	IL-1B inflam inh	D3 antag
Cc1ccc(S(=O)(=O)NCCC(=O)NCC(c2cccs2)N(C)C)cc1 (configuration not stated)	n	n	n	n	n	n
Cc1cc(C(=O)NCc2cccc(Br)c2)c2c(C)nn(-c3ccccc3)c2n1	n	n	n	n	x	x
CC(=O)N1CCN(C(=O)c2ccc(S(=O)(=O)Nc3ccccc3Cl)cc2)CC1	n	x	n	n	n	n
CCCCCC(=O)N1C[C@@H](O)[C@H](n2cc(-c3ccc(F)cc3)nn2)C[C@@H]1c1ccc(Cl)cc1	n	n	14.6µM	16.4µM	-56.5	n
CN(C)CC(=O)N1c2ccccc2Sc2ccc(Cl)cc21	n	x	n	n	n	n
O=C(CCCOc1ccccc1)NN1C(=O)NC2(CCCCC2)C1=O	n	n	n	n	n	n
COc1ccc(NC(=O)Cn2c(=O)oc3cc(S(=O)(=O)NC4CCCC4)ccc32)cc1OC	n	n	21µM	u	x	x
